Measurements as given in PMC11062922 (Nature Chemical Biology, 2023).
Like-named read-outs stand apart in the source and are kept apart here.

Tests used:
Parameters in all cases: species or system human, MV4-11 + K-562 + COLO205 + SK-N-BE2 + OVCAR-8
[1] = system: CSNK1A1; details: read-out: apparent Kd, n = 1
[2] = system: PIK3CD; details: read-out: apparent Kd, n = 1
[3] = system: PRKCA; details: read-out: apparent Kd, n = 1
[4] = system: TNIK; details: read-out: apparent Kd, n = 1
[5] = system: PIP4K2C; details: read-out: apparent Kd, n = 1
[6] = system: PRKACA; details: read-out: apparent Kd, n = 1
[7] = system: ROCK2; details: read-out: apparent Kd, n = 1
[8] = system: ERCC2; details: read-out: apparent Kd; compound concentrations: 100 nM and 1000 nM (sheet 'Samples'), CATDS: 3.4220969225155197E-2; n = 1
[9] = system: FER; details: read-out: apparent Kd; compound concentrations: 100 nM and 1000 nM (sheet 'Samples'), CATDS: 3.2819446415030699E-2; n = 1
[10] = system: PRKAA1; details: read-out: apparent Kd, n = 1
[11] = system: PRKCQ; details: read-out: apparent Kd, n = 1
[12] = system: STK16; details: read-out: apparent Kd, compound concentrations: 100 nM and 1000 nM (sheet 'Samples'), n = 1
[13] = system: CSNK1D; details: read-out: apparent Kd, compound concentrations: 100 nM and 1000 nM (sheet 'Samples'), n = 1
[14] = system: MAPK10; details: read-out: apparent Kd, compound concentrations: 100 nM and 1000 nM (sheet 'Samples'), n = 1
[15] = system: MAPK8; details: read-out: apparent Kd, compound concentrations: 100 nM and 1000 nM (sheet 'Samples'), n = 1
[16] = system: STK3; details: read-out: apparent Kd, compound concentrations: 100 nM and 1000 nM (sheet 'Samples'), n = 1
[17] = system: MARK2; details: read-out: apparent Kd, n = 1
[18] = system: PKN2; details: read-out: apparent Kd; compound concentrations:100 nM and 1000 nM (sheet 'Samples'); n = 1
[19] = system: PRKACB; details: read-out: apparent Kd; compound concentrations:100 nM and 1000 nM (sheet 'Samples'); n = 1
[20] = system: RPS6KB1; details: read-out: apparent Kd; compound concentrations:100 nM and 1000 nM (sheet 'Samples'); n = 1
[21] = compound concentrations:100 nM and 1000 nM (sheet 'Samples')

`Cc1cccc(Nc2nc(N[C@H]3CCNC3)ncc2C(N)=O)c1.Cl` [GSK2197149A] gave a potency estimated from few doses [1, 21] of 1560 nM, a potency estimated from few doses [2, 21] of 10.5 nM and a potency estimated from few doses [3, 21] of 437 nM. The potency estimated from few doses [4, 21] was 1590 nM.

`CNCc1ccc(-c2cc(-c3nc(-c4ccc(S(=O)(=O)C(C)C)cc4)cnc3N)on2)cc1` [VE-822] was tested, and the potency estimated from few doses [5, 21] was 186 nM and the potency estimated from few doses [4, 21] was 1650 nM.

With `Cl.Cl.NC(CNC(=O)c1cc(Br)c(-c2ccnc3[nH]ccc23)s1)c1ccccc1.NC(CNC(=O)c1cc(Br)c(-c2ccnc3[nH]ccc23)s1)c1ccccc1` (centres unmarked) [GSK1322949A] the potency estimated from few doses ([6]; compound concentrations: 100 nM and 1000 nM (sheet 'Samples'), CATDS: 2.91010350116075E-2) was 1300 nM and the potency estimated from few doses ([7]; compound concentrations: 100 nM and 1000 nM (sheet 'Samples'), CATDS: 0.12553300825941399) was 122 nM.

Compound `Cc1ccccc1-n1ncc(C(=O)c2ccccc2)c1N` [RO1151248-000] has a potency estimated from few doses [8] of 462 nM, a potency estimated from few doses [9] of 496 nM and a potency estimated from few doses ([2]; compound concentrations: 100 nM and 1000 nM (sheet 'Samples'), CATDS: 6.44780865676087E-2) of 184 nM. It also gave a potency estimated from few doses ([10]; compound concentrations: 100 nM and 1000 nM (sheet 'Samples'), CATDS: 2.2348662654876499E-2) of 1060 nM, a potency estimated from few doses ([11]; compound concentrations: 100 nM and 1000 nM (sheet 'Samples'), CATDS: 1.77818646264679E-2) of 2020 nM and a potency estimated from few doses ([12]; CATDS: 1.8222125974055099E-2) of 1860 nM.

For `CCN(CC)Cc1ccc(Nc2nccc(-c3cnn4ncccc34)n2)cc1` [GW780056X], the potency estimated from few doses ([13]; CATDS: 9.4015783065552402E-2) was 47.8 nM, the potency estimated from few doses ([14]; CATDS: 3.1976328377255003E-2) was 371 nM and the potency estimated from few doses ([15]; CATDS: 2.1413758236852699E-2) was 1050 nM.

With `CCn1c(-c2cccnc2O)nc2cnccc21` [SB-736715] the potency estimated from few doses ([1]; compound concentrations: 100 nM and 1000 nM (sheet 'Samples'), CATDS: 1.24384070369575E-2) was 1990 nM, the potency estimated from few doses ([15]; CATDS: 1.2937412229939001E-2) was 1800 nM and the potency estimated from few doses ([2]; compound concentrations: 100 nM and 1000 nM (sheet 'Samples'), CATDS: 9.8292238183885799E-2) was 84.5 nM. For the same compound, the potency estimated from few doses ([5]; compound concentrations: 100 nM and 1000 nM (sheet 'Samples'), CATDS: 1.9889508399788002E-2) was 761 nM, the potency estimated from few doses ([12]; CATDS: 1.41773006803768E-2) was 1460 nM and the potency estimated from few doses ([16]; CATDS: 1.16838495849846E-2) was 2360 nM.

`CCn1c(-c2nonc2N)nc2c(C#CC(C)(C)O)nc(O[C@@H](CN)c3ccccc3)cc21.O=C(O)C(F)(F)F` [GSK1007102B] gave a potency estimated from few doses [17, 21] of 173 nM, a potency estimated from few doses [18] of 390 nM and a potency estimated from few doses [10, 21] of 917 nM. For the same compound, the potency estimated from few doses [6, 21] was 37.5 nM, the potency estimated from few doses [19] was 41.1 nM and the potency estimated from few doses [3, 21] was 1410 nM. The potency estimated from few doses [11, 21] was 71.9 nM, the potency estimated from few doses [7, 21] was 1670 nM and the potency estimated from few doses [20] was 1890 nM.

With `O=C(O)C(F)(F)F.O=c1[nH]ccc2nc(N[C@@H]3CCNC3)nc(Nc3ccc4c(c3)S(=O)(=O)CC4)c12` [GSK2181306A] the potency estimated from few doses ([1]; compound concentrations: 100 nM and 1000 nM (sheet 'Samples'), CATDS: 1.4603210367733301E-2) was 330 nM, the potency estimated from few doses ([13]; CATDS: 9.27581508882039E-3) was 1080 nM and the potency estimated from few doses ([17]; compound concentrations: 100 nM and 1000 nM (sheet 'Samples'), CATDS: 1.1093040316995199E-2) was 635 nM. For the same compound, the potency estimated from few doses ([10]; compound concentrations: 100 nM and 1000 nM (sheet 'Samples'), CATDS: 1.0186150726121701E-2) was 806 nM, the potency estimated from few doses ([3]; compound concentrations: 100 nM and 1000 nM (sheet 'Samples'), CATDS: 1.32180266874378E-2) was 412 nM and the potency estimated from few doses ([11]; compound concentrations: 100 nM and 1000 nM (sheet 'Samples'), CATDS: 2.6170878676828799E-2) was 109 nM. The potency estimated from few doses ([12]; CATDS: 9.1549687714340792E-3) was 1130 nM, the potency estimated from few doses ([16]; CATDS: 1.36866990132516E-2) was 381 nM and the potency estimated from few doses ([4]; compound concentrations: 100 nM and 1000 nM (sheet 'Samples'), CATDS: 1.2529799183739801E-2) was 467 nM.

`COc1cc(Nc2nccc(-c3cnn4ncccc34)n2)cc(OC)c1` [GW801372X] showed a potency estimated from few doses ([13]; CATDS: 1.8156615660070499E-2) of 1710 nM, a potency estimated from few doses ([14]; CATDS: 2.5530057385415701E-2) of 532 nM and a potency estimated from few doses ([15]; CATDS: 2.2830325415810902E-2) of 746 nM. The potency estimated from few doses ([2]; compound concentrations: 100 nM and 1000 nM (sheet 'Samples'), CATDS: 4.4256260948390198E-2) was 135 nM, the potency estimated from few doses ([5]; compound concentrations: 100 nM and 1000 nM (sheet 'Samples'), CATDS: 2.38914066508359E-2) was 648 nM and the potency estimated from few doses ([12]; CATDS: 1.87533606847229E-2) was 1500 nM.
